Results filed as inconclusive are left out. Values without a mark were called inactive. Calls follow the shape of the dose curve; as a rule, active = well fitted inhibition curve with a large enough effect; inconclusive = small, poorly fitted or top-dose-only effect; inactive = no such curve, though single readings can be large or run the other way.
target: Papain (Carica papaya) (UniProt P00784); assay: Primary qHTS assay for inhibitors of the protease papain (AID 1645873); settings: papain Z-FR-AMC cleavage, AMC fluorescence; series mostly up to 49.8 µM; activity change, negative = inhibition: at the top concentration;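 also: papain turnover of Z-FR-AMC read as the AMC fluorescence gain over 10 min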
Sequence (P00784 whole entry, looked up): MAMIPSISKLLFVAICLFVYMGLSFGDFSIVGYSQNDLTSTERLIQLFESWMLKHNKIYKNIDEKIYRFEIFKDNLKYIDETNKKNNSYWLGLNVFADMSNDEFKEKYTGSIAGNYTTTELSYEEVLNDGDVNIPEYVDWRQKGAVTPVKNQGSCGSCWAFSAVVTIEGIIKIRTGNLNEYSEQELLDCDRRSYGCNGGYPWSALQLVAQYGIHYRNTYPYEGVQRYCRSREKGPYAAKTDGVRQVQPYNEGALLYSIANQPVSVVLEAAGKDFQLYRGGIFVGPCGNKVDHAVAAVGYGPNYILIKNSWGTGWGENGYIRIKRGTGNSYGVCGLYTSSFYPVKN
% is scaled to controls: 0 for no effect and ±100 for the full control effect.

| Compound | activity change, negative = inhibition [%] |
| --- | --- |
| C=CC[C@H](N)C(=O)O | 20.2 |
| [Li+] | -10.7 |
| CCC1(O)CC2CN(CCc3c([nH]c4ccccc34)[C@@](C(=O)OC)(c3cc4c(cc3OC)N(C=O)C3[C@]45CCN4CC=C[C@@](CC)([C@@H](OC(C)=O)[C@]3(O)C(=O)OC)[C@H]45)C2)C1 (some centres undefined) | -12 |
| CSC(N)=NCCC[C@H](N)C(=O)O | 13.8 |
| CCCCOc1cc(CC2CNC(=O)N2)ccc1OC (centres undefined) | -3.15 |
| COc1cc(CC(=O)O)ccc1O | -4.59 |
| CCCOC(=O)c1c(-c2ccccc2)nc(CC)c(C(=O)SCC)c1CCC | 49.2 |
| CN(C)CCC(c1ccc(Br)cc1)c1ccccn1 (centres undefined) | -8.91 |
| CC(N)(C(=O)O)c1ccc(C(=O)O)cc1 (centres undefined) | 4.23 |
| S=C(S)N1CCCC1 | 36.7 |
| CCCCCC(O)CCCC(=O)O (centres undefined) | 10.2 |
| CCCCCCCCCC[Si](C)(C)CCC(=O)NC(Cc1ccc(C)cc1)c1ccccc1 (centres undefined) | 0.81 |
| CN1CC(O)C(O)C(O)C1CO (centres undefined) | -4.23 |
| Cn1ccnc1 | -9.81 |

— PubChem BioAssay (NCATS)
